# Measured values reported in PubChem BioAssay (NCATS).
# Results filed as inconclusive are left out. Where a call stands in place of a potency, no number is given. Activity calls are given as the source filed them. Unless noted, calls come from the whole dose curve; as a rule, active = well fitted curve in the direction sought with a large enough effect; inconclusive = small, poorly fitted or top-dose-only effect, or another doubt; inactive = no such curve, though single readings can be large; an effect the other way counts as inactive or inconclusive.
# Key:
# [1] = biological target: Peroxisome proliferator-activated receptor gamma (Homo sapiens) (UniProt P37231); experiment: qHTS assay for small molecule agonists of peroxisome proliferator-activated receptor gamma signaling (AID 588536; active = well fitted curve in the direction sought with a large enough effect in the signal ratio, with a control signal flat, not every such curve was filed as active; the % refers to the signal ratio)
# Peroxisome proliferator-activated receptor gamma (Homo sapiens), sequence (P37231 whole entry, looked up): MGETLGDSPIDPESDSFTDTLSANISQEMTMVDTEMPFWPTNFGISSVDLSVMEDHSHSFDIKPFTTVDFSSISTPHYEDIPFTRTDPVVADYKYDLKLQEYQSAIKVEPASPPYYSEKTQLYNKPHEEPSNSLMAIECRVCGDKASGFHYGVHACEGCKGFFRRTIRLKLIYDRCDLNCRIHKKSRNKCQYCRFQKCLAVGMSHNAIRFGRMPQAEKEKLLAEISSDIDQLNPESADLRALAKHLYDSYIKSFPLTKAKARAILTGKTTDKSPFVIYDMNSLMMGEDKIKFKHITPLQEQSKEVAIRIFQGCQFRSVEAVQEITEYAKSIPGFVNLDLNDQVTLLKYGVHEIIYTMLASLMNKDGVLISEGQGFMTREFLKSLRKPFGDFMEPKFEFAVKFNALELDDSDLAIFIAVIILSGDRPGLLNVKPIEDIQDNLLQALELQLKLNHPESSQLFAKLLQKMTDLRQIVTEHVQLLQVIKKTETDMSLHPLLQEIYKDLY
# Procedure, shortened: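 This is an agonist-mode beta-lactamase reporter assay in HEK293 PPAR-gamma-UAS-bla cells with 1% charcoal/dextran FBS. Compound titrations ran 16 h at 37 C before CCF4 detection. EC50 and efficacy are Hill fits scaled to 2 uM rosiglitazone (100%) and DMSO basal.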
# [2] = biological target: Vitamin D3 receptor (Homo sapiens) (UniProt P11473); experiment: qHTS assay for small molecule antagonists of vitamin D receptor signaling (AID 588541; calls by dose curve;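 note: receptor activated by calcitriol during compound treatment; series mostly up to about 77 µM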)
# Vitamin D3 receptor (Homo sapiens), sequence (P11473 whole entry, looked up): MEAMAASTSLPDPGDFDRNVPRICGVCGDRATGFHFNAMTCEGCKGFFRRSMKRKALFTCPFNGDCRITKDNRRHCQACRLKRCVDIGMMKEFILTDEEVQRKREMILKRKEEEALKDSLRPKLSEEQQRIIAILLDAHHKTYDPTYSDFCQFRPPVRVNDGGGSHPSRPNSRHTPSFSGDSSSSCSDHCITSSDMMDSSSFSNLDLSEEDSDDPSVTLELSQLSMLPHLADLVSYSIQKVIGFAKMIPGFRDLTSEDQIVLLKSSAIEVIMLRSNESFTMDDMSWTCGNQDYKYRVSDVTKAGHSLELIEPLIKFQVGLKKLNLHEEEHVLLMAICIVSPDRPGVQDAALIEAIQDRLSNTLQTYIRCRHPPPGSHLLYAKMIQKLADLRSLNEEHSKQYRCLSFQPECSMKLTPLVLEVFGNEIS
# Procedure, shortened: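 Antagonist-mode beta-lactamase reporter assay: HEK293T VDR-UAS-bla cells were exposed to titrated compound alongside 1-alpha,25-dihydroxyvitamin D3 at 3 nM final for 16 h. Values were normalized to the 50 nM agonist control and DMSO basal, with IC50 and efficacy from Hill equation fits.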
# [3] = biological target: Vitamin D3 receptor (Homo sapiens) (UniProt P11473); experiment: qHTS assay for small molecule agonists of vitamin D receptor signaling (AID 588543; calls by dose curve)
# Procedure, shortened: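 Agonist-mode beta-lactamase reporter: HEK293T VDR-UAS-bla cells in charcoal-stripped 2% FBS, compound series 16 h 37 C, CCF4 2 h RT. EC50 from Hill fit, scaled against DMSO and 50 nM calcitriol control.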
# [4] = qHTS assay for small molecule agonists of retinoid X receptor alpha signaling (AID 588544; calls by dose curve); settings: HEK293T RXRa-UAS-bla, beta-lactamase reporter, 18 h; 530 nm emission
# [5] = biological target: Retinoic acid receptor RXR-alpha (Homo sapiens) (UniProt P19793); experiment: as above
# Retinoic acid receptor RXR-alpha (Homo sapiens), sequence (P19793 whole entry, looked up): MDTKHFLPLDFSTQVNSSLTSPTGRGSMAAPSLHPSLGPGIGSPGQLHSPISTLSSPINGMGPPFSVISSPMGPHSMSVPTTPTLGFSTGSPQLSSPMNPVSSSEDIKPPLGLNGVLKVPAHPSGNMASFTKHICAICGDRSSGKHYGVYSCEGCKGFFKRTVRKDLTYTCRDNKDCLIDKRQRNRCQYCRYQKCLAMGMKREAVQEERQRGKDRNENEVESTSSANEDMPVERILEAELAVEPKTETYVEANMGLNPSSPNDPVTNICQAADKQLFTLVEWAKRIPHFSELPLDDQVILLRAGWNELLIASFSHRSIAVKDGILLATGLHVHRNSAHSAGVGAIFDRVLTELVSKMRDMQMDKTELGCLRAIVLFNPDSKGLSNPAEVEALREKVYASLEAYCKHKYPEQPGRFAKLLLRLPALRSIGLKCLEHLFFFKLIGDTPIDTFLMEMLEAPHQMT
# [6] = biological target: Thyroid hormone receptor beta (Homo sapiens) (UniProt P10828); experiment: qHTS assay for small molecule agonists of thyroid hormone receptor beta signaling (AID 588545; calls by dose curve)
# Thyroid hormone receptor beta (Homo sapiens), sequence (P10828 whole entry, looked up): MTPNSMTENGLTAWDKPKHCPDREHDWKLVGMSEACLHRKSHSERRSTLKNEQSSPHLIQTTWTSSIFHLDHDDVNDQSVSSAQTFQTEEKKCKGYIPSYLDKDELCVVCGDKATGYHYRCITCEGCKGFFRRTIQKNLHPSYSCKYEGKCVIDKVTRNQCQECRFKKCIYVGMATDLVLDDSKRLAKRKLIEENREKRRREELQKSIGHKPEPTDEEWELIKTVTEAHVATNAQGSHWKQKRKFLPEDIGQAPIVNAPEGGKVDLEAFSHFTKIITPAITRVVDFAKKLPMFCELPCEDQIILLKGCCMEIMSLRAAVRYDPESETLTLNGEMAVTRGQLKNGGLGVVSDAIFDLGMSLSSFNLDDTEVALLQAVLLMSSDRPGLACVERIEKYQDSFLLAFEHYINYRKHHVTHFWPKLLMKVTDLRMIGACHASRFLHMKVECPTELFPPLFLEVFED
# Procedure, shortened: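 Stimulation of a TR-driven beta-lactamase reporter was quantified in GripTite HEK 293 cells. Compound series ran for 18 hrs; curves were normalized to T3 and DMSO controls and fitted to yield EC50.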
# [7] = qHTS assay for small molecule antagonists of retinoid X receptor alpha signaling (AID 588546; active = well fitted inhibition curve with a large enough effect in the signal ratio, with a control signal flat, not every such curve was filed as active; the % refers to the signal ratio;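 note: cells stimulated with 9-cis-retinoic acid as agonist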); settings: HEK293T RXRa-UAS-bla, beta-lactamase ratio, antagonist mode; measured here: W530 green channel, cytotoxicity proxy
# Procedure, shortened: (§1)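 Beta-lactamase reporter inhibition, read as CCF4 fluorescence ratio (ex 405, em 460/530 nm) after 2 h at RT. HEK293T UAS-bla cells, 2500/well, were stimulated with 9-cis-RA at 500 or 100 nM final alongside test compound for 18 h at 37 C.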
# [8] = biological target: Retinoic acid receptor RXR-alpha (Homo sapiens) (UniProt P19793); experiment: as above; settings: HEK293T RXRa-UAS-bla, beta-lactamase ratio, antagonist mode
# Procedure, shortened: as §1
# [9] = biological target: Thyroid hormone receptor beta (Homo sapiens) (UniProt P10828); experiment: qHTS assay for small molecule antagonists of thyroid hormone receptor beta signaling (AID 588547; active = well fitted inhibition curve with a large enough effect in the signal ratio, with a control signal flat, not every such curve was filed as active; the % refers to the signal ratio;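 note: cells stimulated with 0.4 nM T3 agonist during compound exposure; series mostly up to about 77 µM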); settings: TR-UAS-bla HEK293, beta-lactamase ratio, antagonist mode, 18 h
# Procedure, shortened: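 Inhibition of T3-driven (0.4nM final) beta-lactamase reporter activity was measured over 0.59 nM to 92 uM compound after 18 h at 37 C. The cells were GripTite HEK293 TR-UAS-bla in charcoal/dextran-stripped serum, with CCF4 ratio read-out and IC50 from Hill fits.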
# [10] = biological target: Voltage-gated inwardly rectifying potassium channel KCNH2 (Homo sapiens) (UniProt Q12809); experiment: qHTS Assay for Small Molecule Inhibitors of the Human hERG Channel Activity (AID 588834);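 note: lower thallium flux fluorescence means stronger hERG block; nearly all actives have a fitted effect of over 50% in size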; note: potency is the fitted concentration of half-maximal effect
# Voltage-gated inwardly rectifying potassium channel KCNH2 (Homo sapiens), sequence (Q12809 whole entry, looked up): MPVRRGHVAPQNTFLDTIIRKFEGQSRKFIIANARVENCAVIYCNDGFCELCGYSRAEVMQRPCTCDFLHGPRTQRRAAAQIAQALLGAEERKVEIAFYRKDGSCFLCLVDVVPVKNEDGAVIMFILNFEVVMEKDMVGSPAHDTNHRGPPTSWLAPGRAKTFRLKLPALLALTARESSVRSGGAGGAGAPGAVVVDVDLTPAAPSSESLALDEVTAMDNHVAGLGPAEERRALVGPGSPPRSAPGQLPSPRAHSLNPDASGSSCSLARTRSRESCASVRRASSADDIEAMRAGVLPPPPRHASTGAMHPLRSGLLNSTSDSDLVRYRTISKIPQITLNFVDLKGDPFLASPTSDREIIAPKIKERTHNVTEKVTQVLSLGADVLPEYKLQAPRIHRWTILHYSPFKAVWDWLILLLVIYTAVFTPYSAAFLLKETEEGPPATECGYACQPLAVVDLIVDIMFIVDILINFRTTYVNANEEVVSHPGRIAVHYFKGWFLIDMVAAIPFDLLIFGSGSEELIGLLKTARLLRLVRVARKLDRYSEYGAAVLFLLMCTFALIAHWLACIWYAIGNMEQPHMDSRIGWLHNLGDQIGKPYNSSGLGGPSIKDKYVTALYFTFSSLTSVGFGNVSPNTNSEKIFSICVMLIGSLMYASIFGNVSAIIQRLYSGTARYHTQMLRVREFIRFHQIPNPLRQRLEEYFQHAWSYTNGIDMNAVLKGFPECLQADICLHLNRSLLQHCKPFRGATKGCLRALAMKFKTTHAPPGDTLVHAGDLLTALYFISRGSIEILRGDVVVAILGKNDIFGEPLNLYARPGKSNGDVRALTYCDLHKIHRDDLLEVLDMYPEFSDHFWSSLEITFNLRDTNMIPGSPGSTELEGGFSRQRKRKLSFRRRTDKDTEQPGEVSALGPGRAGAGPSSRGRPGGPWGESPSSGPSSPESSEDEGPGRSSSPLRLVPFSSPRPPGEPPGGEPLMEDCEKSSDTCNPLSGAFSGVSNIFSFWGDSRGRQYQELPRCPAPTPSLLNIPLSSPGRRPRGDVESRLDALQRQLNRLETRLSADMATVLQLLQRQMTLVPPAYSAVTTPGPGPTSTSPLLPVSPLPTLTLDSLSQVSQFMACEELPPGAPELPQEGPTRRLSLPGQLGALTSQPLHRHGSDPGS
# Procedure, shortened: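 hERG block measured as reduced thallium-dye (FluxOR) fluorescence after stimulation buffer addition, read over 2 min. Cells were hERG-BacMam-transduced U2OS exposed to compound ~10 min […]; concentration-response fitted with Hill equation for AC50.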
# [11] = biological target: Glutaminase kidney isoform, mitochondrial (Homo sapiens) (UniProt O94925); experiment: qHTS for Inhibitors of Glutaminase (GLS): LOPAC Validation (AID 624146); note: nearly all actives have a fitted effect of over 60% in size; note: potency is the fitted concentration of half-maximal effect
# Glutaminase kidney isoform, mitochondrial (Homo sapiens), sequence (O94925 whole entry, looked up, canonical isoform): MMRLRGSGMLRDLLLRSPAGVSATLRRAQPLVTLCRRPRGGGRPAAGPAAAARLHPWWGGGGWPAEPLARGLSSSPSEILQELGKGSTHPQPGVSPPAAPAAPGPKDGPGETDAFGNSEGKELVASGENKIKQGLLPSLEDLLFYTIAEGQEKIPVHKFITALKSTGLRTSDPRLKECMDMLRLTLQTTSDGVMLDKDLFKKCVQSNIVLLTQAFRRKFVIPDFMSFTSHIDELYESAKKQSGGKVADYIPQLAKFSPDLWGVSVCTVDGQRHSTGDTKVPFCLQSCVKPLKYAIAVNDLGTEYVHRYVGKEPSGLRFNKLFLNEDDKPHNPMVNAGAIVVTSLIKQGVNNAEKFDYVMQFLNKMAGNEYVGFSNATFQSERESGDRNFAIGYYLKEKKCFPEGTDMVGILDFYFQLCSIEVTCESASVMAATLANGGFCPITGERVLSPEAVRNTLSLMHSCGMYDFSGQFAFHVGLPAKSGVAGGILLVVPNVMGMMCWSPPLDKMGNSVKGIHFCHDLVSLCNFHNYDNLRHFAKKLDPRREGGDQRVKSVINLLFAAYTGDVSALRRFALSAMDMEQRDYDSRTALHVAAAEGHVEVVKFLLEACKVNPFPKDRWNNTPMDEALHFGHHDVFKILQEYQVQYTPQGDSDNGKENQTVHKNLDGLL
# Procedure, shortened: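 Two-point fluorescence kinetic (t0, 30 min RT) for hKGA; glutamate detected via glutamate oxidase–HRP–Amplex Red. Substrate: 1 mM L-glutamine solution; buffer 45 mM KH2PO4, pH 8.2.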
# [12] = qHTS of Trypanosoma Brucei Inhibitors: LOPAC Validation (AID 624147)
# Procedure, shortened: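 Screened from lowest to highest concentration, compounds were pinned into TbPYK/substrate mixtures, and ADP (130 uM final) was added. Plates sat at room temperature for 45 min prior to Kinase-Glo Plus detection by luminescence.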
# [13] = biological target: Glucagon-like peptide 1 receptor (Homo sapiens) (UniProt P43220); experiment: qHTS of GLP-1 Receptor Agonists: LOPAC Validation (AID 624148);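 note: luminescence from a luciferase reporter switched on by cAMP; higher luminescence signal means agonism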
# Glucagon-like peptide 1 receptor (Homo sapiens), sequence (P43220 whole entry, looked up): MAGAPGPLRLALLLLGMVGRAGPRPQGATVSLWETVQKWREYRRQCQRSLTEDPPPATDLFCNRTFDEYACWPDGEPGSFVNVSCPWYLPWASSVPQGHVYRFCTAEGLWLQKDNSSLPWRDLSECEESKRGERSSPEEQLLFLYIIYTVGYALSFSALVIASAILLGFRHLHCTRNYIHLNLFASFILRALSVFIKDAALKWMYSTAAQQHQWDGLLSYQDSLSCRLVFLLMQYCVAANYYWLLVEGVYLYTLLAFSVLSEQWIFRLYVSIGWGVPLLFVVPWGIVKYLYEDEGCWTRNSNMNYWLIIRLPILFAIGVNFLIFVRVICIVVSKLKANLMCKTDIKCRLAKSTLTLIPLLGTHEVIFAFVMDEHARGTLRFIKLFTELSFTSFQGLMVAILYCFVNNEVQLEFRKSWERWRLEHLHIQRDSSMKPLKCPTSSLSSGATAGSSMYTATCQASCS
# Procedure, shortened: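 Agonism scored as increased luciferase luminescence driven by cAMP in HEK293 clones carrying GLP-1R. Cells settled 12 hours, received compound for 4-6 hr at 37 deg C, 5% CO2, and were read after 12 min detection reagent at RT.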
# [14] = qHTS of Nrf2 Activators: LOPAC Validation (AID 624149)
# Procedure, shortened: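 Luciferase signal from ARE activation, read with Steady-Glo after 30 min at room temperature. Compounds were pin-transferred onto AREc32_Fluc cells (1000/well, OPTI-MEM/5% FBS, seeded overnight) and left 24 hr at 37 deg C.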
# [15] = HTS Assay for Allosteric Antagonists of the Human D2 Dopamine Receptor: Hit Validation in HTRF (AID 624455);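 note: stable D1 dopamine receptor cell line scored for blocking the D1 response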
# Procedure, shortened: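 Inhibition of the D1-mediated response was measured by HTRF. Cells used were a line stably expressing the D1 dopamine receptor.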
# [16] = biological target: Peroxisome proliferator-activated receptor gamma (Homo sapiens) (UniProt P37231); experiment: qHTS assay for small molecule antagonists of peroxisome proliferator-activated receptor gamma signaling (AID 588537; active = well fitted inhibition curve with a large enough effect in the signal ratio, with a control signal flat, not every such curve was filed as active; the % refers to the signal ratio;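 note: reporter cells co-stimulated with 50 nM rosiglitazone agonist during compound treatment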)
# Procedure, shortened: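 Antagonist-mode β-lactamase reporter screen run as a titration series. HEK293 PPARγ-UAS-bla cells are stimulated with rosiglitazone (50 nM final) for 16 h, then CCF4 is read at 460/530 nm. Data are scaled between DMSO and rosiglitazone and fitted to the Hill equation.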
# [17] = biological target: Luciferin 4-monooxygenase (Photinus pyralis) (UniProt P08659); experiment: Biochemical firefly luciferase enzyme assay for NPC (AID 624030)
# Procedure, shortened: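 Direct inhibition of firefly luciferase enzyme (10 nM final, 50 mM Tris Acetate) assessed by luminescence within 5 minutes. Percent activity scaled between DMSO and PTC124 positive control, with concentration-effect curves classified by fit quality and response.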
# [18] = S16 Schwann cell PMP22 intronic element firefly luciferase assay (AID 624032)
# Procedure, shortened: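 Luciferase reporter of PMP22 intronic-element expression in stably transfected S16 rat Schwann cells, read by ONE-Glo luminescence after 24 h compound exposure at 37 C. Activity scaled between DMSO (0%) and positive-control PTC124; concentration-effect curves quality-classified.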
# [19] = S16 Schwann cell PMP22 intronic element beta-lactamase assay (AID 624044; calls by dose curve)
# Procedure, shortened: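 Beta-lactamase reporter under a PMP22 intronic regulatory element in stable S16 rat Schwann cells; 24 h compound exposure. 460 nm blue signal normalized between DMSO (0%) and potassium clavulanate, with 535 nm FRET tracking viability; curves classed by r2 and response.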
smiles,measurement,setting,value
CC(=O)C(C)=O,Potency,[1],inactive
same,outcome,[2],inactive
same,outcome,[3],inactive
same,max response,[4],-1.88%
same,Potency,[5],inactive
same,outcome,[6],inactive
same,max response,[7],7.05%
same,max response,[8],13% (inactive)
same,activity change % (negative = inhibition),[9],-0.316% (inactive)
same,Potency,[10],inactive
same,Potency,[11],inactive
same,Potency,[12],inactive
same,Potency,[13],inactive
same,Potency,[14],inactive
same,Potency,[15],inactive
CC1=C(/C=C/C(C)=C/C=C/C(C)=C\C(=O)O)C(C)(C)CCC1,Potency,[16],inactive
same,outcome,[2],inactive
same,outcome,[6],inactive
same,activity change % (negative = inhibition),[9],9.82% (inactive)
same,Potency,[11],inactive
same,Potency,[12],inactive
same,Potency,[13],inactive
same,Potency,[14],inactive
same,Potency,[15],inactive
CCCc1c(OCCCOc2ccc(OCC(=O)O)cc2)ccc(C(C)=O)c1O,Potency,[16],inactive
same,outcome,[6],inactive
same,max response,[7],32.8%
same,max response,[8],-30.3% (inactive)
same,Potency,[10],inactive
same,Potency,[11],inactive
same,Potency,[12],inactive
same,Potency,[13],inactive
same,Potency,[14],inactive
same,Potency,[15],inactive
NC(N)=N[C@@H](CCC(=O)O)C(=O)O,Potency,[10],inactive
same,Potency,[11],inactive
same,Potency,[12],inactive
same,Potency,[13],inactive
same,Potency,[14],inactive
COc1ccccc1N1CCN(CCN(C(=O)c2ccc(F)cc2)c2ccccn2)CC1,Potency,[10],11.2 µM (active)
same,Potency,[11],inactive
same,Potency,[12],inactive
same,Potency,[13],inactive
CC[C@@H]1Cc2cc(O)ccc2C2=C1c1ccc(O)cc1C[C@H]2CC,outcome,[3],inactive
same,Potency,[11],0.794 µM (active)
same,Potency,[12],inactive
same,Potency,[13],inactive
same,Potency,[14],inactive
O=C(O)C1CCCNC1 (configuration not stated),Potency,[10],inactive
same,Potency,[11],inactive
same,Potency,[12],inactive
same,Potency,[13],inactive
same,Potency,[14],inactive
c1ccc2c(c1)CC(N1CCN(c3cccc4c3OCCO4)CC1)C2,Potency,[10],15.8 µM (active)
same,Potency,[11],inactive
same,Potency,[12],inactive
same,Potency,[13],inactive
same,Potency,[14],inactive
same,Potency,[15],inactive
C[C@@]1(C2CCCC2)Cc2cc(OCC(=O)O)c(Cl)c(Cl)c2C1=O,Potency,[10],inactive
same,Potency,[11],inactive
same,Potency,[12],inactive
same,Potency,[13],inactive
same,Potency,[14],inactive
same,Potency,[15],inactive
COc1ccc(NC(=O)c2ccc(-c3ccc(-c4noc(C)n4)cc3C)cc2)cc1N1CCN(C)CC1,Potency,[10],3.55 µM (active)
same,Potency,[11],inactive
same,Potency,[12],inactive
same,Potency,[13],inactive
same,Potency,[14],inactive
same,Potency,[15],inactive
O=c1ccn([C@@H]2O[C@H](COP(=O)(O)OP(=O)(O)O)[C@@H](O)[C@H]2O)c(=O)[nH]1,Potency,[10],inactive
same,Potency,[11],inactive
same,Potency,[12],inactive
same,Potency,[13],inactive
same,Potency,[14],inactive
same,Potency,[15],inactive
CSC(N)=NCCC[C@H](N)C(=O)O,Potency,[10],inactive
same,Potency,[11],inactive
same,Potency,[12],inactive
same,Potency,[13],inactive
same,Potency,[14],inactive
same,Potency,[15],inactive
O=C(O)[C@H]1NCCC[C@H]1C(=O)O,Potency,[10],inactive
same,Potency,[11],inactive
same,Potency,[12],inactive
same,Potency,[13],inactive
same,Potency,[14],inactive
same,Potency,[15],inactive
NC1C=CC=C(C(=O)O)C1 (configuration not stated),Potency,[10],inactive
same,Potency,[11],inactive
same,Potency,[12],inactive
same,Potency,[13],inactive
same,Potency,[14],inactive
same,Potency,[15],inactive
O=C(O)C1CCNCC1,Potency,[10],inactive
same,Potency,[11],inactive
same,Potency,[12],inactive
same,Potency,[13],inactive
same,Potency,[14],inactive
same,Potency,[15],inactive
COc1ccc2c(c1)c(CC(=O)O)c(C)n2C(=O)c1ccccc1,Potency,[10],inactive
same,Potency,[11],inactive
same,Potency,[12],inactive
same,Potency,[13],inactive
same,Potency,[14],inactive
same,Potency,[15],inactive
N=C(N)SCCc1cnc[nH]1,Potency,[10],inactive
same,Potency,[11],inactive
same,Potency,[12],inactive
same,Potency,[13],inactive
same,Potency,[14],inactive
Nn1nnc2ccccc21,Potency,[10],inactive
same,Potency,[11],inactive
same,Potency,[12],inactive
same,Potency,[13],inactive
same,Potency,[14],inactive
same,Potency,[15],inactive
CSC(=N)N,Potency,[10],inactive
same,Potency,[11],inactive
same,Potency,[12],inactive
same,Potency,[13],inactive
same,Potency,[14],inactive
same,Potency,[15],inactive
CC(C)C[C@H](NC(=O)[C@H](O)[C@H](N)Cc1ccccc1)C(=O)O,Potency,[10],inactive
same,Potency,[11],inactive
same,Potency,[12],inactive
same,Potency,[13],inactive
same,Potency,[14],inactive
same,Potency,[15],inactive
CC(N)(Cc1ccc(O)cc1)C(=O)O (configuration not stated),Potency,[10],inactive
same,Potency,[11],inactive
same,Potency,[12],inactive
same,Potency,[13],inactive
same,Potency,[14],inactive
same,Potency,[15],inactive
c1ccc(CN2CCC3(CCCc4ccccc43)CC2)cc1,Potency,[10],3.98 µM (active)
same,Potency,[11],inactive
same,Potency,[12],inactive
same,Potency,[13],inactive
same,Potency,[14],inactive
same,Potency,[15],inactive
CC(N)=NCCCC[C@@H](N)C(=O)O,Potency,[10],inactive
same,Potency,[11],inactive
same,Potency,[12],inactive
same,Potency,[13],inactive
same,Potency,[14],inactive
same,Potency,[15],inactive
Cc1nc(N=Nc2cc(S(=O)(=O)O)c3cc([N+](=O)[O-])cc(S(=O)(=O)O)c3c2)c(COP(=O)(O)O)c(C=O)c1O,Potency,[10],inactive
same,Potency,[11],inactive
same,Potency,[12],inactive
same,Potency,[13],inactive
same,Potency,[14],inactive
same,Potency,[15],inactive
CC(C)Cn1c(=O)n(C)c(=O)c2[nH]cnc21,Potency,[10],inactive
same,Potency,[11],inactive
same,Potency,[12],inactive
same,Potency,[13],inactive
same,Potency,[14],inactive
same,Potency,[15],inactive
CCCn1c(=O)c2c(ncn2C)n(CCC)c1=O,Potency,[10],inactive
same,Potency,[11],inactive
same,Potency,[12],inactive
same,Potency,[13],inactive
same,Potency,[14],inactive
same,Potency,[15],inactive
NS(=O)(=O)c1cccc2c1c([N+](=O)[O-])cc1nc(O)c(O)nc12,Potency,[10],inactive
same,Potency,[11],inactive
same,Potency,[12],inactive
same,Potency,[13],inactive
same,Potency,[14],inactive
same,Potency,[15],inactive
O=[N+]([O-])c1cccc2cn[nH]c12,Potency,[10],inactive
same,Potency,[11],inactive
same,Potency,[12],inactive
same,Potency,[13],inactive
same,Potency,[14],inactive
same,Potency,[15],inactive
